Y pestis TopoI: blocks Yersinia pestis topoisomerase I activity; Y. pestis Topo-I cleavage product accumulation, plate reader; activity, % at 10 µM; actives 0.064% (n = 360,000); in the data active = activity above about 50%, passing the limit was not always enough
FadD28 binding: M. tuberculosis FadD28 bisubstrate binding inhibition; actives 0.22% (n = 360,000); AID 588549; inhibition, % at 12.5 µM; FadD28 bisubstrate probe binding, fluorescence polarization; in the data active = inhibition above about 8.5%, passing the limit was not always enough
TcdB GH inh: blocks C. difficile toxin B glycohydrolase activity. TcdB glycohydrolase enzymatic assay, plate reader. inhibition, % at 9.99 µM. actives 0.24% (n = 350,000). AID 652162. P18177; in the data active = inhibition above about 10%
BioA inh-1: blocks M. tuberculosis BioA enzyme activity. AID 602481. purified M. tuberculosis BioA enzyme, plate reader. inhibition, % at 9.99 µM. actives 0.096% (n = 360,000); in the data active = inhibition above about 40%
MazEF act: MazEF (E. coli) toxin RNase activation; FAM/BHQ RNA-DNA oligo cleavage fluorescence, 5 h; activation, % at 20 µM; actives 0.32% (n = 350,000); AID 504720; in the data active = activation above about 50%
Target sequence (P0AE70 whole entry, looked up): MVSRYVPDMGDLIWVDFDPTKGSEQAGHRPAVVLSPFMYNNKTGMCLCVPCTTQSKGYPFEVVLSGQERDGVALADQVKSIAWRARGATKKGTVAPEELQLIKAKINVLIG
DUSP3 inh: inhibitors of human VHR1 phosphatase (DUSP3); actives 0.52% (n = 290,000); AID 1654; P51452; recombinant VHR phosphatase, pNPP absorbance; inhibition, % at 13.3 µM; in the data active = inhibition above about 50%
BioA inh-2: blocks M. tuberculosis BioA aminotransferase; AID 651679; max activity, %; shares compounds with BioA inh-1; purified BioA enzyme, plate reader, dose response; 310 tested, under 10 active;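 note: top concentration of the dilution series was 10 µM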
Target sequence (P9WQ81 whole entry, looked up): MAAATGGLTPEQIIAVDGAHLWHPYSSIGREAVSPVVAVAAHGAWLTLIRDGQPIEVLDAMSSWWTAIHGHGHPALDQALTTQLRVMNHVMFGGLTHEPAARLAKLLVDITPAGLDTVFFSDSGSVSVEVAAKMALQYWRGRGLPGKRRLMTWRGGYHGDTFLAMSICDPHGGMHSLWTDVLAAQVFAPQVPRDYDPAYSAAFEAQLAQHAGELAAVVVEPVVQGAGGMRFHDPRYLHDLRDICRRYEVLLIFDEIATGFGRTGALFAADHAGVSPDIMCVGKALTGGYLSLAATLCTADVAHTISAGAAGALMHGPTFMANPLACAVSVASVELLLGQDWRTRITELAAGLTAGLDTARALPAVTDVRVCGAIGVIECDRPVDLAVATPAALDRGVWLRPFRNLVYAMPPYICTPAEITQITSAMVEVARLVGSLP
HepG2 tox 2: HepG2 viability loss. shares compounds with BioA inh-1. HepG2 cytotoxicity, plate reader. max activity, %. 310 tested, under 10 active
3T3 cytotox 5: NIH3T3 viability loss | shares compounds with BioA inh-1 | NIH3T3 cytotoxicity, plate reader | activity change, negative = cytotoxicity, % at 26 µM | 310 tested, under 10 active
Numbers stand for hits; . = inactive; ? = inconclusive; / = not tested or not shown. Shown are actives, neighbours in structure and some others; about 1% of the full set was active somewhere. Unless noted, the rule behind the calls is not given here.

SMILES	Y pestis TopoI	FadD28 binding	TcdB GH inh	BioA inh-1	MazEF act	DUSP3 inh	BioA inh-2	HepG2 tox 2	3T3 cytotox 5
Cc1nc(-c2cccnc2)sc1C(=O)Nc1ccc(C(F)(F)F)cc1	.	.	/	.	.	.	/	/	/
O=C(Cc1ccccc1)N1CC[C@@H]2[C@H]1c1cc(Br)ccc1N[C@@H]2CO	/	/	.	86	/	/	.	.	.
CCCNC(=O)C[C@H]1CC[C@@H]2[C@@H](COc3ccc(NC(=O)c4cccc(Cl)c4)cc3C(=O)N2C)O1	/	/	/	.	/	/	/	/	/
C/C=C/c1ccc2c(c1)O[C@H](CN(C)C(=O)CN1CCOCC1)[C@H](C)CN([C@H](C)CO)S2(=O)=O	/	/	.	.	/	/	/	/	/
COc1ccc(C(=O)C2CCCN(C(=O)c3ccc(C(C)=O)s3)C2)c(C)c1 (stereo not given)	.	.	.	64	.	.	.	.	.
O=C(Nc1ccc(Cl)c(-c2nc3ccccc3[nH]2)c1)c1cccnc1	.	.	/	64	.	.	.	.	.
O=C(C[C@H]1CC[C@H](NC(=O)c2ccccc2)[C@H](CO)O1)NCc1ccncn1	/	/	.	.	/	/	/	/	/
O=C(c1ccccc1F)N1CC[C@@H]2[C@H](CO)Nc3ccc(Br)cc3[C@@H]21	/	/	.	83	/	/	.	.	.
C[C@@H]1CN([C@H](C)CO)C(=O)Cc2cc(NC(=O)Cn3cnnn3)ccc2O[C@H]1CN(C)Cc1ccc2c(c1)OCO2	/	/	.	63	/	/	.	.	.
CC(=O)c1ccc(C(=O)N2CCCC(Nc3ccc(C(C)C)cc3)C2)s1 (stereo not given)	.	.	.	67	.	.	.	.	.
COCCNC(=O)C[C@@H]1C[C@@H]2c3cc(NC(=O)COC)ccc3O[C@@H]2[C@@H](CO)O1	/	/	.	.	/	/	/	/	/
CC(C)C(c1nnnn1Cc1ccco1)N1CCN(C2CCCC2)CC1 (stereo not given)	.	.	/	.	.	.	/	/	/
NC(=O)NC(CC(=O)NCCCc1ccccc1)c1ccccc1Cl (stereo not given)	.	.	.	/	.	.	/	/	/
CN1c2ccc(-c3ccccc3)cc2[C@@H]2[C@@H](CCN2C(=O)c2ccc3c(c2)OCO3)[C@H]1CO	/	/	.	/	/	/	/	/	/
Cc1cccc(-n2c(SCC(=O)N(C)C3CCS(=O)(=O)C3)nc3ccccc3c2=O)c1C (stereo not given)	.	.	.	47	.	/	.	.	.
Nc1cc(C(=O)O)ccc1Nc1ccccc1	.	.	/	75.0	.	.	.	.	.
CC(C)NC(=O)N(C)C[C@@H]1Oc2ccc(NS(=O)(=O)c3cccs3)cc2C(=O)N([C@@H](C)CO)C[C@H]1C	/	/	/	.	/	/	/	/	/
Cc1cc(C(=O)NC2CC(C)(C)Cc3c2cnn3-c2cccc(F)c2)nn1C (stereo not given)	.	.	.	69	.	.	.	.	.
CCOc1ccc(N(CC(=O)NCc2ccc3c(c2)OCO3)C(=O)c2csnn2)cc1	.	/	.	.	.	.	/	/	/
Cc1cc(C)n2nc(C(=O)Nc3cccnc3)nc2n1	.	.	/	65.4	.	.	.	.	.
CCOc1ccc(CCNC(=O)c2cnc(C)cn2)cc1OCC	.	/	.	68.6	.	.	.	.	.
Cn1cnc(S(=O)(=O)N[C@@H]2CC[C@@H](CC(=O)N3CCN(c4ccccc4)CC3)O[C@@H]2CO)c1	/	/	.	.	/	/	/	/	/
Cc1ccc2nc3c(cc2c1)c(C)nn3-c1ccccc1	.	.	.	.	.	.	/	/	/
COC(=O)[C@@]1(CCS(=O)(=O)c2ccccc2)COC(c2ccc(OCCCO)cc2)=N1	/	/	.	.	/	/	/	/	/
CN1c2ccc(-c3cccc(F)c3)cc2[C@H]2[C@H](CCN2C(=O)c2ccncc2)[C@H]1CO	/	/	/	95	/	/	.	.	.
SMILES	Y pestis TopoI	FadD28 binding	TcdB GH inh	BioA inh-1	MazEF act	DUSP3 inh	BioA inh-2	HepG2 tox 2	3T3 cytotox 5
COc1cccc(NC(=O)N2CC3(C2)[C@H](c2ccccc2)[C@H](CO)N3C(=O)C2CC2)c1	/	/	.	/	/	/	/	/	/
COc1ccc([N+](=O)[O-])cc1C(=O)NC1CCN(Cc2ccccc2)CC1	.	.	.	79.2	.	/	.	.	.
COc1cc2c3cc1Oc1cc(ccc1O)C[C@@H]1c4c(cc(OC)c(O)c4Oc4ccc(cc4)C[C@H]3N(C)CC2)CCN1C	.	.	.	.	.	.	/	/	/
CCNC(=O)[C@H]1[C@H](CO)[C@H]2Cn3c(ccc(-c4ccccc4)c3=O)[C@H]2N1C(=O)Cc1cccnc1	/	/	.	40.1	/	/	.	.	.
COc1ccccc1NC(=O)Nc1ccc2c(c1)C(=O)N(C)C[C@H](OC)[C@H](C)CN[C@@H](C)CO2	/	/	.	.	/	/	/	/	/
COc1cccc(CNC(=O)c2ccc(NC(=O)C3=CSCCO3)cc2)c1	.	.	.	47.7	.	.	.	.	.
O=C(Nc1ccc2snnc2c1)N1CCOCC1	.	.	/	65	.	.	.	.	.
O=C(O)C[C@@H]1CC[C@@H](NC(=O)Nc2cc(F)ccc2F)[C@@H](CO)O1	/	/	/	.	/	/	/	/	/
COc1ccc(C2C(C#N)=C(N)N(c3ccccc3)C3=C2C(=O)CCC3)cc1Cn1cc([N+](=O)[O-])cn1 (stereo not given)	.	?	/	.	.	.	/	/	/
COc1ccc(C2c3c(oc4ccc(Cl)cc4c3=O)C(=O)N2CCN2CCOCC2)cc1 (stereo not given)	.	.	.	72	.	.	.	.	.
CCN(CC)CCNC(=O)c1cn(CC)c2ccc(S(=O)(=O)N3CCc4ccccc4C3)cc2c1=O	.	.	.	58.5	.	.	.	.	.
CN(C(=O)CSc1nc2ccccc2c(=O)n1-c1ccccc1F)C1CCS(=O)(=O)C1 (stereo not given)	.	.	.	.	.	/	/	/	/
O=C(CCn1c(=O)oc2ccccc21)Nc1cccc(Cl)c1	.	.	.	.	.	.	/	/	/
CCCC(=O)Nc1cccc(NC(=O)c2ccc(C)c([N+](=O)[O-])c2)c1	.	.	/	43.8	.	.	.	.	.
O=C(C[C@H]1C[C@@H]2c3cc(NC(=O)C4CCOCC4)ccc3O[C@@H]2[C@@H](CO)O1)NCc1cccc(F)c1	/	/	.	.	/	/	/	/	/
COc1ccc(C(=O)Nc2ccc(Cn3ccnc3)cc2)cc1OC	.	.	.	44.2	.	.	.	.	.
CCCN1C[C@H](C)[C@H](OC)CN(C)C(=O)c2ccc(NC(=O)c3ccccc3)cc2OC[C@@H]1C	/	/	.	.	/	/	/	/	/
COC(=O)C[C@@H]1CC[C@@H]2[C@H](COC[C@@H](O)CN2C(=O)Nc2cccc(F)c2)O1	/	/	.	46	/	/	.	.	.
O=C(NCc1ccco1)c1ccc(-c2ccc3nccn3c2)cc1	.	.	.	48	/	/	.	.	.
O=S(=O)(N[C@@H]1CC[C@@H](CCn2cc(-c3ccccc3F)nn2)O[C@H]1CO)c1ccc(F)cc1	/	/	.	/	/	/	/	/	/

Source: PubChem (several laboratories)
